# Laboratory results taken from PubChem BioAssay (NCATS).
# Records with an inconclusive call do not appear. A call without a number means that no potency is given here. Activity calls are given as the source filed them. Calls come from the whole dose curve; as a rule, active = well fitted inhibition curve with a large enough effect; inconclusive = small, poorly fitted or top-dose-only effect; inactive = flat fitted curve, though single readings scatter.
# Test system: N140
# Assay: qHTS profiling for inhibitors of Plasmodium falciparum proliferation (AID 504749); note: nearly all actives have a fitted effect of over 60% in size
# Details: P. falciparum in erythrocytes, SYBR Green DNA, 72 h; series mostly up to 28.7 µM
# Procedure, shortened: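 Quantitative HTS: compounds pinned into medium, infected erythrocytes added (0.3% parasitemia, 2.5% hematocrit), 72 h culture at 37 C under 5% CO2. Saponin/Triton lysis with SYBR Green I, overnight RT, then fluorescence read.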
# Potency is the fitted concentration of half-maximal effect.
row,Structure (SMILES),Potency
1,CCCC(=O)Nc1ncnc2c1ncn2C1OC2COP(=O)(O)OC2C1OC(=O)CCC (configuration not stated),inactive
2,CCCCCCCCCCCCCC[n+]1ccc(C)cc1,7.08 µM (active)
3,C[C@]12CCC(=O)C=C1CC[C@@H]1[C@@H]2[C@@H](O)C[C@@]2(C)[C@H]1CC[C@]2(O)C(=O)COP(=O)(O)O,inactive
4,CC(NNC(=O)c1ccccc1)c1ccccc1 (configuration not stated),inactive
5,COC(C(=O)C(O)C(C)O)C1Cc2cc3cc(OC4CC(OC5CC(O)C(O)C(C)O5)C(O)C(C)O4)c(C)c(O)c3c(O)c2C(=O)C1OC1CC(OC2CC(OC3CC(C)(O)C(O)C(C)O3)C(O)C(C)O2)C(O)C(C)O1 (configuration not stated),0.199 µM (active)
6,Nc1c(N=Nc2ccc(-c3ccc(N=Nc4cc(S(=O)(=O)O)c5ccccc5c4N)cc3)cc2)cc(S(=O)(=O)O)c2ccccc12,inactive
7,Cc1c(C)c2c(c(C)c1O)CC[C@@](C)(CCC[C@H](C)CCC[C@H](C)CCCC(C)C)O2,inactive
8,CCN(CC)CCOc1ccc(-c2nc3cc(Cl)ccc3s2)cc1,inactive
9,CCOC(=O)C1=C(C)NC(C)=C(C(=O)OCC)C1c1ccccc1C=CC(=O)OC(C)(C)C,10 µM (active)
10,CC(C)N=c1cc2n(-c3ccc(Cl)cc3)c3ccccc3nc-2cc1Nc1ccc(Cl)cc1,inactive
11,COC(=O)[C@H]1[C@H]2C[C@@H]3c4[nH]c5ccccc5c4CCN3C[C@H]2C[C@@H](OC(=O)c2cc(OC)c(OC)c(OC)c2)[C@@H]1OC,0.199 µM (active)
12,CC1=C(/C=C/C(C)=C/C=C/C(C)=C/C=C/C=C(C)/C=C/C=C(C)/C=C/C2=C(C)CCCC2(C)C)C(C)(C)CCC1,inactive
